Data from PMC7862700, “An all-to-all approach to the identification of sequence-specific readers for epigenetic DNA modifications on cytosine”.

Legend:
Test in all cases: DAPPL (digital affinity profiling via proximity ligation, sequencing); 10 mM Tris-HCl pH 7.5, 50 mM NaCl, 1 mM DTT, 4% glycerol, room temperature, 30 min; GST-TFs on glutathione beads, 16-mer random dsDNA library, 0.1% formaldehyde crosslink after washing; high values mean tight binding
FEV = biological target: T1, FEV (Homo sapiens, UniProt Q99581 1-238); conditions: protein: recombinant; tags: N-terminal GST; dsDNA, one strand shown
T1 sequence: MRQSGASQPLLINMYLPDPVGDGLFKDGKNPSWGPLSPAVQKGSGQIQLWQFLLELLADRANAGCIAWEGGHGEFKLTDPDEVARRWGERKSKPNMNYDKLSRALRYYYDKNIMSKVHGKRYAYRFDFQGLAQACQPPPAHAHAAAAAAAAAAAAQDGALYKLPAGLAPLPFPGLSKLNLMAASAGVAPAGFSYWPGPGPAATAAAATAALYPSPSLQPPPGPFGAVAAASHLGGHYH
How it was run: (§1)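 Human transcription factors fused to GST were expressed in yeast, captured on glutathione beads, given DNA barcodes and pooled with a GST-only negative control. Pools were incubated with 200 nmole of a 16-mer random double-stranded DNA library in Tris/NaCl/DTT/glycerol buffer at room temperature for 30 min. They were then washed, crosslinked with 0.1% formaldehyde, proximity-ligated (BsaI/T4 ligase, 1 h, 37 °C), PCR-amplified and sequenced on an Illumina NextSeq500. Binding signal is each 6-mer's read frequency for a factor divided by its frequency for the GST control.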

ETV5 = ETV5 (Homo sapiens, UniProt P41161 1-510); conditions: protein: recombinant; tags: N-terminal GST; dsDNA, one strand shown
How it was run: as §1

HSF1 = HSF1 (Homo sapiens, UniProt Q00613 1-529); conditions: protein: recombinant; tags: N-terminal GST; chain copies: 3; dsDNA, one strand shown
How it was run: as §1

SPIC = biological target: T2, SPIC (Homo sapiens, UniProt Q8N5J4 1-248); conditions: protein: recombinant; tags: N-terminal GST; dsDNA, one strand shown
T2 sequence: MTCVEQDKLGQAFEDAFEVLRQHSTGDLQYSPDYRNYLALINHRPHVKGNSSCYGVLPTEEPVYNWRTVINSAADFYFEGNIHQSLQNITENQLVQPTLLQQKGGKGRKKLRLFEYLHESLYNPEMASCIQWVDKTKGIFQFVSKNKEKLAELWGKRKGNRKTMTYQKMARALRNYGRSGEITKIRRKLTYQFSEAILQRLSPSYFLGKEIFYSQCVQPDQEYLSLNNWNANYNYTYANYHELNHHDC
How it was run: as §1

ELF4 = ELF4 (Homo sapiens, UniProt Q99607 1-663); conditions: protein: recombinant; tags: N-terminal GST; dsDNA, one strand shown
How it was run: as §1

ELK4 = biological target: T3, ELK4 (Homo sapiens, UniProt P28324-2 1-405); conditions: protein: recombinant; tags: N-terminal GST; dsDNA, one strand shown
T3 sequence: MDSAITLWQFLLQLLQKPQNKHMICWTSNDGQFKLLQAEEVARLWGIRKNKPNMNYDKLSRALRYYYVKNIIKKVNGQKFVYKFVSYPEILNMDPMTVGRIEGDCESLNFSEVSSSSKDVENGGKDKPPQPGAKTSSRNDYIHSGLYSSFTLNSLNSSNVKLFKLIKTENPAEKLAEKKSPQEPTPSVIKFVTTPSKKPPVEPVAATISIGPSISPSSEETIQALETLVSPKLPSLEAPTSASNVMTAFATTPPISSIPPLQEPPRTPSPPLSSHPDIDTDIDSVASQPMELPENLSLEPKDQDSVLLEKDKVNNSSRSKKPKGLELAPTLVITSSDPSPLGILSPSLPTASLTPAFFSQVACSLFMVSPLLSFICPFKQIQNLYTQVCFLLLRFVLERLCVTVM
How it was run: as §1

ETV2 = biological target: T4, ETV2 (Homo sapiens, UniProt O00321 1-342); conditions: protein: recombinant; tags: N-terminal GST; dsDNA, one strand shown
T4 sequence: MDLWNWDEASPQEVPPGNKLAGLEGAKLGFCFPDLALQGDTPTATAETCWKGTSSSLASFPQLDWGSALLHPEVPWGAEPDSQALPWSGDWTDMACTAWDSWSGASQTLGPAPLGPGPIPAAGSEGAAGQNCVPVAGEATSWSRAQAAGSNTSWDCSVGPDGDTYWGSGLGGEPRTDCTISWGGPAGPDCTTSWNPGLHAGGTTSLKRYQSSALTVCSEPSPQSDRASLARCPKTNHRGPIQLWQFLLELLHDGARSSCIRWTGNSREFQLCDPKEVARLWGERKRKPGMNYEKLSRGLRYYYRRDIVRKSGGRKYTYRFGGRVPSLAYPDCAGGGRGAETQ
How it was run: as §1

ELF3 = biological target: T5, ELF3 (Homo sapiens, UniProt P78545 1-371); conditions: protein: recombinant; tags: N-terminal GST; dsDNA, one strand shown
T5 sequence: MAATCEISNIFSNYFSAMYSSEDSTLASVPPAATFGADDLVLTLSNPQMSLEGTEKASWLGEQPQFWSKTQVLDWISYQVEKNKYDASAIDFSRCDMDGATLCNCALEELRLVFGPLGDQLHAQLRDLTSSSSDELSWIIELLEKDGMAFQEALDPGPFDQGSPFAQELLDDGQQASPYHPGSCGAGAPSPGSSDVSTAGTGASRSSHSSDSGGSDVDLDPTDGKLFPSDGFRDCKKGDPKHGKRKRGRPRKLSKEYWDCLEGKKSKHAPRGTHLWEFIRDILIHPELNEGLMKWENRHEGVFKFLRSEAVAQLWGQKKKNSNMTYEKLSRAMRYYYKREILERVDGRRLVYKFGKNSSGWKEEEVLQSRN
How it was run: as §1

CRX = CRX (Homo sapiens, UniProt O43186 1-299); conditions: protein: recombinant; tags: N-terminal GST; dsDNA, one strand shown
How it was run: as §1

ETV1 = ETV1 (Homo sapiens, UniProt P50549 1-477); conditions: protein: recombinant; tags: N-terminal GST; dsDNA, one strand shown
How it was run: as §1

ERF = biological target: T6, ERF (Homo sapiens, UniProt P50548 1-548); conditions: protein: recombinant; tags: N-terminal GST; dsDNA, one strand shown
T6 sequence: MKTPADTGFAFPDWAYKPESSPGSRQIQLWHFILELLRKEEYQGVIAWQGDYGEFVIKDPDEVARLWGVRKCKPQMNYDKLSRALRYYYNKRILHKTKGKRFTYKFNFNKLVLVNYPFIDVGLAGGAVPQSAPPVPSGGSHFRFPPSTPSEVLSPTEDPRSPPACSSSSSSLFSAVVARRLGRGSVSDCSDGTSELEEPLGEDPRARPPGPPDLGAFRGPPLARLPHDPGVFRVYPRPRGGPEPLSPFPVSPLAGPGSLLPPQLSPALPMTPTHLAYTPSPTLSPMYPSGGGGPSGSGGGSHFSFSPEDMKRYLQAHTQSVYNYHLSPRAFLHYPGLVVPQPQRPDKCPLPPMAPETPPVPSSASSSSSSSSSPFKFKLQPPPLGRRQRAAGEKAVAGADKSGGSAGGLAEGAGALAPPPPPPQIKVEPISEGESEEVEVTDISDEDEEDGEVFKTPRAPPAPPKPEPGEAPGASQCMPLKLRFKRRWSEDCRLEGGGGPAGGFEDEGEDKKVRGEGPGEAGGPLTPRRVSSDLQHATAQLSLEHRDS
How it was run: as §1

ETV3L = biological target: T7, ETV3L (Homo sapiens, UniProt Q6ZN32 1-361); conditions: protein: recombinant; tags: N-terminal GST; dsDNA, one strand shown
T7 sequence: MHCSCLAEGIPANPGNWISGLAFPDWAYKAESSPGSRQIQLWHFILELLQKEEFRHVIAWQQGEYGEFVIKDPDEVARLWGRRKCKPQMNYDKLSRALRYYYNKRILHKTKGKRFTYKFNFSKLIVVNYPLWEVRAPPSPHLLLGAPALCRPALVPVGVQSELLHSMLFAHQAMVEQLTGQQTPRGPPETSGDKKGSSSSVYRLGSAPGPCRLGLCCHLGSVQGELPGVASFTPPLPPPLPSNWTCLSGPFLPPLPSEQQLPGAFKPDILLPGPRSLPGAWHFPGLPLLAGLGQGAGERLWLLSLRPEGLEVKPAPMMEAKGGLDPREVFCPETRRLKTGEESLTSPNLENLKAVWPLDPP
How it was run: as §1

ETS2 = biological target: T8, ETS2 (Homo sapiens, UniProt P15036 1-469); conditions: protein: recombinant; tags: N-terminal GST; dsDNA, one strand shown
T8 sequence: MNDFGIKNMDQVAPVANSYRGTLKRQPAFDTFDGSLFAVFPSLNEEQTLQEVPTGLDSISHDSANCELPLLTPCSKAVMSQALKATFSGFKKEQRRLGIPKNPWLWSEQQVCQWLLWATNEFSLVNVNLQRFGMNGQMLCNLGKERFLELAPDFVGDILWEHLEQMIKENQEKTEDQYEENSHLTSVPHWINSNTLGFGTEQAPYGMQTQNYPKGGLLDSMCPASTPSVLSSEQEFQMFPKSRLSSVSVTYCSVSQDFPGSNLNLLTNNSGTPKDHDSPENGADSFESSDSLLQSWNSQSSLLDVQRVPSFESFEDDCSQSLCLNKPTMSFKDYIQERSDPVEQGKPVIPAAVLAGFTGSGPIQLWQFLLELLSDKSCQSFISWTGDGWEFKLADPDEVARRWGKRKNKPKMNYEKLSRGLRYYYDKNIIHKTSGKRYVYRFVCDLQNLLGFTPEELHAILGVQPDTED
How it was run: as §1

SPDEF = biological target: T9, SPDEF (Homo sapiens, UniProt O95238 1-335); conditions: protein: recombinant; tags: N-terminal GST; dsDNA, one strand shown
T9 sequence: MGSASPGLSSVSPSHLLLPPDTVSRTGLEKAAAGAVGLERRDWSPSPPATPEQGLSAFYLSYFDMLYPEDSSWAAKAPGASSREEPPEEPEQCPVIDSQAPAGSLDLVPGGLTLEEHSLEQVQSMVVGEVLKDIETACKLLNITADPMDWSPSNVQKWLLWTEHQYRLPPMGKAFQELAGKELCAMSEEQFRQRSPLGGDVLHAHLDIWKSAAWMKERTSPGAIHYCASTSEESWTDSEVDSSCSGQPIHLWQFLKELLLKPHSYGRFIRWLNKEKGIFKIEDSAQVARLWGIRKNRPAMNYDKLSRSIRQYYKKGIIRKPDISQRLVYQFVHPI
How it was run: as §1

ETV7 = biological target: T10, ETV7 (Homo sapiens, UniProt Q9Y603 1-341); conditions: protein: recombinant; tags: N-terminal GST; dsDNA, one strand shown
T10 sequence: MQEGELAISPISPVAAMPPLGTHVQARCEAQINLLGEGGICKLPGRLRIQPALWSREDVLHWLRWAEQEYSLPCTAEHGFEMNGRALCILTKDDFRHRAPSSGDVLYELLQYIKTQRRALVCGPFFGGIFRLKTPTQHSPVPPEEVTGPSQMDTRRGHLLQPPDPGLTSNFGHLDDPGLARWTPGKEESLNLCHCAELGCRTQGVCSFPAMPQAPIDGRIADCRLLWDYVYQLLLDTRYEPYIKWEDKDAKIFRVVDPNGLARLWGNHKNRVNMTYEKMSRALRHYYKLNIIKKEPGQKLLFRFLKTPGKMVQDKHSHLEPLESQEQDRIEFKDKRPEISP
How it was run: as §1

ELF5 = biological target: T11, ELF5 (Homo sapiens, UniProt Q9UKW6-2 1-255); conditions: protein: recombinant; tags: N-terminal GST; dsDNA, one strand shown
T11 sequence: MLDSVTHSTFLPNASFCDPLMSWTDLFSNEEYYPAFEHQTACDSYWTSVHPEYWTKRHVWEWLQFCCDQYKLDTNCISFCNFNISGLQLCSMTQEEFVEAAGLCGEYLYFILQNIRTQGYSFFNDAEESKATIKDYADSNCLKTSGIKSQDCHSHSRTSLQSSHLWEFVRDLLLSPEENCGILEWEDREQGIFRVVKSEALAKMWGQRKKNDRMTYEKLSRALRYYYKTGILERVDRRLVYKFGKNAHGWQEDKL
How it was run: as §1

ETV3 = biological target: T12, ETV3 (Homo sapiens, UniProt P41162-2 1-143); conditions: protein: recombinant; tags: N-terminal GST; dsDNA, one strand shown
T12 sequence: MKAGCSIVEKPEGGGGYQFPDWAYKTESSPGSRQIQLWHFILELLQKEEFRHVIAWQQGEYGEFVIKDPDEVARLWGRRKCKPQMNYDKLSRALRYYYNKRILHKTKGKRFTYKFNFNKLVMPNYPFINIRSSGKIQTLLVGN
How it was run: as §1

ETV6 = ETV6 (Homo sapiens, UniProt P41212 1-452); conditions: protein: recombinant; tags: N-terminal GST; dsDNA, one strand shown
How it was run: as §1

Sequence of ELF4 (Q99607 whole entry): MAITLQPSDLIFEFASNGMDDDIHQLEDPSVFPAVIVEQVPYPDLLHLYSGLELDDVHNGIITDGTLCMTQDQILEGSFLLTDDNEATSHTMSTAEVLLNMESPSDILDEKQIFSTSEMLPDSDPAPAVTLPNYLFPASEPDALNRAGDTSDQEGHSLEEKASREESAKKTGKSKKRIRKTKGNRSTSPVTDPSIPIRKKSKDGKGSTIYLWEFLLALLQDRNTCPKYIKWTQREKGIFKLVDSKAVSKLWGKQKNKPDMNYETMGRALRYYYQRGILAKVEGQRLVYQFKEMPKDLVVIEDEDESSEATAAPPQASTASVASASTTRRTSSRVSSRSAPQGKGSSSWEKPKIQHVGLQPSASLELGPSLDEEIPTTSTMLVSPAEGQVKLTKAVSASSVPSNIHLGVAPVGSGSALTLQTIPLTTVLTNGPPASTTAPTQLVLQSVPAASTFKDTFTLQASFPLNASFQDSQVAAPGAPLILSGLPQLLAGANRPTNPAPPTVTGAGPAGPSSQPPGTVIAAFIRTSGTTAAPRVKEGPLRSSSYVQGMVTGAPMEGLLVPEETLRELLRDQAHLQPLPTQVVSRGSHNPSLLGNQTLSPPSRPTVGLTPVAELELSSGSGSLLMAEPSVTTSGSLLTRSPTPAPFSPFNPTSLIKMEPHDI
Sequence of ETV6 (P41212 whole entry): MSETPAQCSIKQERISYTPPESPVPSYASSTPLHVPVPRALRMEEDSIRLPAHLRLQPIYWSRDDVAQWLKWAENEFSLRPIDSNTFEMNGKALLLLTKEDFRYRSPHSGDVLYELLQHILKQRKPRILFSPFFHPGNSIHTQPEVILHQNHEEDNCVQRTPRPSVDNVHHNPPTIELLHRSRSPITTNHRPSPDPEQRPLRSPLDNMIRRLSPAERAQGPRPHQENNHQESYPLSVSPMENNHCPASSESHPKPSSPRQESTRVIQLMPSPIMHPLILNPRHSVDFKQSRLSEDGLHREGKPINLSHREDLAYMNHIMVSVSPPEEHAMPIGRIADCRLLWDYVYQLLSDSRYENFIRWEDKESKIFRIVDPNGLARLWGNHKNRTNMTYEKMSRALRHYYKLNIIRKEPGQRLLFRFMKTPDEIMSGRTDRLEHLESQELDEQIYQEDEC
Sequence of HSF1 (Q00613 whole entry): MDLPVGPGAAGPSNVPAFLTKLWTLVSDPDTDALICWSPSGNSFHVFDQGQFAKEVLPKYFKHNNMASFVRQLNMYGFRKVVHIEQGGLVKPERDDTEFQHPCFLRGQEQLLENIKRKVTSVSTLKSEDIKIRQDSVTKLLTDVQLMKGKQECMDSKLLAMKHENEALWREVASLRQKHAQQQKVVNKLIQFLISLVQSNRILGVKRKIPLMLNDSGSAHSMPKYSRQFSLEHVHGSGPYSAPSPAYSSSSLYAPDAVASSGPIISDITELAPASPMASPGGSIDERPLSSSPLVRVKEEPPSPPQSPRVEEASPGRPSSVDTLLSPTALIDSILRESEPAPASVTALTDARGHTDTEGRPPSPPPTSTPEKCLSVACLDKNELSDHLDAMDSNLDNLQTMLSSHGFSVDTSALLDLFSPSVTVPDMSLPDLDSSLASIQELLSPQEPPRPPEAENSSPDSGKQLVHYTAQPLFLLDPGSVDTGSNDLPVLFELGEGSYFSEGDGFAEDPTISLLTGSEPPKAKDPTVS
Sequence of ETV1 (P50549 whole entry): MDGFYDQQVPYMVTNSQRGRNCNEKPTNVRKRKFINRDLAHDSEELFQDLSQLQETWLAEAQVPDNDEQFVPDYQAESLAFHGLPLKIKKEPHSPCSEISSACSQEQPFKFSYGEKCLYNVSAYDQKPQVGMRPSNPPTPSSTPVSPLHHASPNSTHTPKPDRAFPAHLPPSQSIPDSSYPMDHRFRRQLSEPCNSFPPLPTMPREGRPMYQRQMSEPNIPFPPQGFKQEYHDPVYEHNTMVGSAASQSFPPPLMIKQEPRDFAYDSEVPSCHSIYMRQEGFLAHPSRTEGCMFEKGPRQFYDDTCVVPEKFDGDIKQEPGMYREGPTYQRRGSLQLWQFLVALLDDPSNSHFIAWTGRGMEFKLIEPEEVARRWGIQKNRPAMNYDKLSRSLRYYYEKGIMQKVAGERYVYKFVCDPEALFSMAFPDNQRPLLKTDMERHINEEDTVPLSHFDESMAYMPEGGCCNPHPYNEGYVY
Sequence of ETV5 (P41161 whole entry): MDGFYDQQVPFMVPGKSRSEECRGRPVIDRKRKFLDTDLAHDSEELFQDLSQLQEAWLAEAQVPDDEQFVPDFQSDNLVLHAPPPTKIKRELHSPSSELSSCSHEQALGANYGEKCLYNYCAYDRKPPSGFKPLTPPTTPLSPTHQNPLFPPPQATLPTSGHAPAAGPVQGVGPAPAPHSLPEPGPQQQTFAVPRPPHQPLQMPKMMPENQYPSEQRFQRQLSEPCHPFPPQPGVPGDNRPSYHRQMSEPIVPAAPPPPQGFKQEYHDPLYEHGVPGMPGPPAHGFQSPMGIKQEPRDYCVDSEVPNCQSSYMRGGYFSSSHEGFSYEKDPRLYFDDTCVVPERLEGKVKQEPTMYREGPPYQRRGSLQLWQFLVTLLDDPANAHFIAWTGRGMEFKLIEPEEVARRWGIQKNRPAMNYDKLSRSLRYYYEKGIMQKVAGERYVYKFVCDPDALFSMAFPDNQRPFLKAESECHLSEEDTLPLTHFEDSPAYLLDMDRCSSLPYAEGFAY
Sequence of CRX (O43186 whole entry): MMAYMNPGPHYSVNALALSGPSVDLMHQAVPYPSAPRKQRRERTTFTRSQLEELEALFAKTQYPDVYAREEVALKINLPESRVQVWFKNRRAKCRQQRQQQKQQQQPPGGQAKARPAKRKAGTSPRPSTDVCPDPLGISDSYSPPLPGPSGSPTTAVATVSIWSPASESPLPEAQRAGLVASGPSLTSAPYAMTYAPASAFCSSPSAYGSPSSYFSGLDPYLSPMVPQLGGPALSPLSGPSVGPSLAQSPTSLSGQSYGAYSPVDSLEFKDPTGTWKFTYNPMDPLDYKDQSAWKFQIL

What does the source list for TCCCTA?
binding signal (FEV): 1.2 fold enrichment (6-mer frequency, TF over GST control); binding signal (ETV5): 1.43 fold enrichment (6-mer frequency, TF over GST control); binding signal (HSF1): 1.32 fold enrichment (6-mer frequency, TF over GST control); binding signal (SPIC): 1.31 fold enrichment (6-mer frequency, TF over GST control); binding signal (ELF4): 1.31 fold enrichment (6-mer frequency, TF over GST control); binding signal (ELK4): 1.19 fold enrichment (6-mer frequency, TF over GST control); binding signal (ETV2): 1.25 fold enrichment (6-mer frequency, TF over GST control); binding signal (ELF3): 1.36 fold enrichment (6-mer frequency, TF over GST control); binding signal (CRX): 1.47 fold enrichment (6-mer frequency, TF over GST control); binding signal (ETV1): 1.32 fold enrichment (6-mer frequency, TF over GST control); binding signal (ERF): 1.43 fold enrichment (6-mer frequency, TF over GST control); binding signal (ETV3L): 1.39 fold enrichment (6-mer frequency, TF over GST control); binding signal (ETS2): 1.32 fold enrichment (6-mer frequency, TF over GST control); binding signal (SPDEF): 1.4 fold enrichment (6-mer frequency, TF over GST control); binding signal (ETV7): 1.16 fold enrichment (6-mer frequency, TF over GST control); binding signal (ELF5): 1.67 fold enrichment (6-mer frequency, TF over GST control); binding signal (ETV3): 1.38 fold enrichment (6-mer frequency, TF over GST control); binding signal (ETV6): 1.17 fold enrichment (6-mer frequency, TF over GST control)
